PubChem BioAssay (EPA / NIEHS)
Where “and” joins values, the source holds several entries; their conditions need not be identical. Equal values may be shown once. Records with an inconclusive call do not appear. Some compounds were tested as several samples or in several runs, with calls that do not always agree. Calls of active or inactive are those of the source. The calls were made as follows: active = hit-call score of the fitted dose curve at least 0.9, where 1 is the maximum; inactive = score below 0.9.

Experiments:
[1] = target: Nuclear respiratory factor 1 (Homo sapiens) (UniProt Q16656); assay: ATG_NRF1_CIS: Attagene CIS-FACTORIAL HepG2 Assay for human Nuclear Respiratory Factor 1 (NRF1) Orphan Gene (AID 2282987); conditions: HepG2 NRF1 cis-element reporter, Attagene multiplex; actives raise or lower the signal
Chain of Nuclear respiratory factor 1 (Homo sapiens) (Q16656 whole entry, looked up): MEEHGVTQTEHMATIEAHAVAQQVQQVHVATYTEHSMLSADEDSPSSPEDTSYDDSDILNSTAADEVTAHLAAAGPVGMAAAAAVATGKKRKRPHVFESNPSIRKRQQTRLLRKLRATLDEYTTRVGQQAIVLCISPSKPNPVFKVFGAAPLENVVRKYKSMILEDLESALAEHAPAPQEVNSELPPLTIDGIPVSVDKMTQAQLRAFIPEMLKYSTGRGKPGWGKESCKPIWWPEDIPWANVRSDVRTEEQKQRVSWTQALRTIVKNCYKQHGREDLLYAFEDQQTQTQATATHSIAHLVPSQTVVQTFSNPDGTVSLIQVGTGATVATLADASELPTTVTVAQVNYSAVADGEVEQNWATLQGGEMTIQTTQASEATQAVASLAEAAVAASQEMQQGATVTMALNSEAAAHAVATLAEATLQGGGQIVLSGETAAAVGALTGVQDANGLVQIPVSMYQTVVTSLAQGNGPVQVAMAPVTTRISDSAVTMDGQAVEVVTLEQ
In short: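 HepG2 cells transiently transfected with multiple cis-regulated reporter units, exposed 24 h. Reporter mRNAs measured by RT-PCR, fluorescent labelling, HpaI digestion and capillary electrophoresis; bidirectional fitting against DMSO.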

[2] = ATG_NFI_CIS: Attagene CIS-FACTORIAL HepG2 Assay for human Nuclear Factor I (NFI) (AID 2282989); conditions: HepG2 cis-regulatory reporter, NFI response element transcription; actives raise or lower the signal
In short: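 Transient MRTU transfection of HepG2 → 24 h chemical dosing → total RNA, oligo(dT) RT → PCR, 6-FAM primer extension, HpaI cut → capillary electrophoresis. Endpoint fitted bidirectionally relative to DMSO.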

[3] = target: Myc proto-oncogene protein (Homo sapiens) (UniProt P01106); assay: ATG_Myc_CIS: Attagene CIS-FACTORIAL HepG2 Assay for human Myelocytomatosis (Myc) Proto-Oncogene Transcription Factor (AID 2282990); conditions: HepG2, Attagene cis-reporter transcription factor activity; actives raise or lower the signal
Chain of Myc proto-oncogene protein (Homo sapiens) (P01106 whole entry, looked up): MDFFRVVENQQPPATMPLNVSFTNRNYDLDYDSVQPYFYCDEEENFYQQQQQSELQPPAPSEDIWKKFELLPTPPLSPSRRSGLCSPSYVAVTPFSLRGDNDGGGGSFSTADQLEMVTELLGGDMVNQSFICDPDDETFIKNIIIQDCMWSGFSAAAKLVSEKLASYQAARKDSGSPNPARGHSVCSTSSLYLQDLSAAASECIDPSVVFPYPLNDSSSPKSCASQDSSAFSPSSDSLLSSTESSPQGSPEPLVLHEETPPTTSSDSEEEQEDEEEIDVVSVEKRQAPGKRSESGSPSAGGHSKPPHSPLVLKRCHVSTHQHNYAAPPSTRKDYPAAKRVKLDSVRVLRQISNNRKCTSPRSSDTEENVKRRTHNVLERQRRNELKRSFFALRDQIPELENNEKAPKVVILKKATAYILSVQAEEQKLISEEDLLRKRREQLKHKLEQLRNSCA
In short: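 DMSO-normalised, bidirectionally fitted reporter mRNA signal. HepG2 cells transfected with cis reporter constructs, treated 24 h; transcripts detected by RT-PCR, 6-FAM primer extension and CE.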

[4] = ATG_NF_kB_CIS: Attagene CIS-FACTORIAL HepG2 Assay for human Nuclear Factor Kappa B (NF-kB) (AID 2282991); conditions: HepG2 Attagene cis-factorial NF-kB reporter mRNA; actives raise or lower the signal
In short: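 HepG2 cells transfected with cis-promoter-driven reporter units, so endogenous transcription factor activity is measured. Reporter mRNA quantified 24 h after dosing by RT-PCR and capillary electrophoresis, with bidirectional fitting against DMSO.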

[5] = ATG_NRF2_ARE_CIS: Attagene CIS-FACTORIAL HepG2 Assay for human Nuclear Factor Erythroid 2 Related Factor 2 (NFR2) response to Antioxidant Response Elements (ARE) (AID 2282992); conditions: HepG2 Attagene ARE/NRF2 reporter, transcription factor activity; actives raise or lower the signal
In short: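 Cis-factorial assay: transfected HepG2 reporter library, 24 h dosing, mRNA readout via RT-PCR/CE; DMSO-referenced bidirectional analysis.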

[6] = ATG_Oct_MLP_CIS: Attagene CIS-FACTORIAL HepG2 Assay for human Octamer-Binding Transcription Factor (Oct) (AID 2282993); conditions: HepG2 Attagene cis-factorial Oct reporter, mRNA; actives raise or lower the signal
In short: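 Transient MRTU transfection of HepG2 → 24 h compound treatment → RNA isolation, reverse transcription, PCR → 6-FAM primer extension, HpaI digest → capillary electrophoresis. Activity fitted both directions against DMSO.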

[7] = target: Cellular tumor antigen p53 (Homo sapiens) (UniProt P04637); assay: ATG_p53_CIS: Attagene CIS-FACTORIAL HepG2 Assay for human p53 Transcription Factor (AID 2282994); conditions: HepG2 p53 cis-element reporter, Attagene mRNA; actives raise or lower the signal
Chain of Cellular tumor antigen p53 (Homo sapiens) (P04637 whole entry, looked up): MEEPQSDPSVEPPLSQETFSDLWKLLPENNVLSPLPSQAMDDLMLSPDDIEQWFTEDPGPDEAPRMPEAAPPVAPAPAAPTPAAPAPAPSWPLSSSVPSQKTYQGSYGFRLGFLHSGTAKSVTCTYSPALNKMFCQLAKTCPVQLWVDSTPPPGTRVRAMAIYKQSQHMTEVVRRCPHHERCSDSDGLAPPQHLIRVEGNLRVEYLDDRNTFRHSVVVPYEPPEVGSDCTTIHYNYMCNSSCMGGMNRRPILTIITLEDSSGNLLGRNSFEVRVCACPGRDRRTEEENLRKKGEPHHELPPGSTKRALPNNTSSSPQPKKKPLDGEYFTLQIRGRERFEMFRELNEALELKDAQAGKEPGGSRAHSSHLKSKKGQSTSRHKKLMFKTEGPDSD
In short: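 Using HepG2 hepatoma cells carrying cis-acting multiplexed reporters, mRNA induction is detected after a 24 h exposure. Gain- and loss-of-signal responses are fitted relative to DMSO-treated cells.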

[8] = BSK_3C_TissueFactor: BioMAP Diversity Plus: 3C Assay for Tissue Factor Biomarker Activity (AID 2282997); conditions: BioMAP 3C HUVEC, tissue factor biomarker readout; actives raise or lower the signal
In short: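 HUVEC were treated 24 h, then surface tissue factor measured by ELISA and fitted bidirectionally against DMSO. Parallel SRB total-protein staining assessed overt cytotoxicity at the same time point.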

[9] = BSK_3C_uPAR: BioMAP Diversity Plus: 3C Assay for Urokinase-type plasminogen activator receptor (uPAR) Biomarker Activity (AID 2282998); conditions: BioMAP 3C HUVEC, uPAR biomarker ELISA; actives raise or lower the signal
In short: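 ELISA readout of uPAR on human vascular endothelium (umbilical vein primary cells), taken 24 h after chemical dosing. Increases and decreases are both fitted relative to DMSO vehicle.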

[10] = ATG_M_61_TRANS: Attagene TRANS-FACTORIAL HepG2 Assay for M61 Transcription Factor (Internal Marker) (AID 2282988); conditions: HepG2 Attagene TRANS M61 internal marker reporter
Description: ATG_TRANS is a cell-based, multiplexed-readout assay that uses HepG2, a human liver cell line, with measurements taken at 24 hours after chemical dosing in a 24-well plate.ATG_M_61_TRANS is one of 30 assay component(s) measured or calculated from the ATG_TRANS assay. It is designed to make measurements of mRNA induction, a form of inducible reporter, as detected with fluorescence intensity signals by Reverse transcription polymerase chain reaction (RT-PCR) and Capillary electrophoresis technology.Data from the assay component ATG_M_61_TRANS was analyzed into 1 assay endpoint. This assay endpoint, ATG_M_61_TRANS, was analyzed in the positive analysis fitting direction relative to DMSO as the negative control and baseline of activity. […] Furthermore, this assay endpoint can be referred to as a secondary readout, because this assay has produced multiple assay endpoints where this one serves a background control function. […]
Human liver HepG2 cells are transiently transfected with multiple reporter transcription units (MRTUs) in 6-well plates using FuGene 6 reagent (Roche; 3 ml FuGene/1 mg DNA). […] A major difference between the CIS and TRANS system is that in CIS activities of endogenous TFs are measured, whereas the TRANS assay evaluates changes in activities of exogenous, chimeric NR-Gal4 proteins. […]

SMILES	outcome [1]	outcome [2]	outcome [3]	outcome [4]	AC50 [5]	outcome [5]	outcome [6]	outcome [7]	outcome [8]	outcome [9]	AC50 [4]	AC50 [6]	AC50 [7]	AC50 [9]	AC50 [2]	AC50 [1]	AC50 [8]	outcome [10]
CCC(C)OC(=O)N1CCCCC1CCO (stereo not drawn)	inactive	inactive	inactive	inactive	44.4 µM (active)	inactive	inactive	inactive	inactive	inactive								
C[C@]12C[C@H](O)[C@H]3[C@@H](CCC4=CC(=O)CC[C@@]43C)[C@@H]1CC[C@@H]2C(=O)CO	inactive	inactive		inactive		inactive	inactive	inactive	inactive	inactive								
O=C(Nc1ccc([N+](=O)[O-])cc1Cl)c1cc(Cl)ccc1O	inactive	inactive	inactive		0.544 µM (active)				inactive		1.17 µM (active)	0.7 µM (active)	700 nM (active)	0.145 µM (active)				
CCC(O)=C1C(=O)CC(C(=O)O)CC1=O (stereo not drawn)	inactive	inactive	inactive	inactive	35.6 µM (active)		inactive	inactive	inactive	inactive								
Cc1nn(C)c(Oc2ccccc2)c1C=NOCc1ccc(C(=O)OC(C)(C)C)cc1	inactive		inactive		0.0249 µM (active)			inactive	inactive			0.0401 µM (active)		7.77 µM (active)	42.4 nM (active)			
CCNc1nc(N)nc(Cl)n1	inactive	inactive	inactive	inactive		inactive	inactive	inactive	inactive	inactive								
CCCCOC(=O)[C@@H](C)Oc1ccc(Oc2ccc(C(F)(F)F)cn2)cc1	inactive	inactive	inactive	inactive		inactive	inactive	inactive	inactive	inactive								
CCCCC(CC)CN1C(=O)C2C3C=CC(C3)C2C1=O (stereo not drawn)	inactive	inactive	inactive	inactive	16.7 µM (active)			inactive	inactive			17.4 µM (active)		32.2 µM (active)				
O=C(c1ccc(O)cc1O)c1ccc(O)cc1O	inactive	inactive		inactive		inactive	inactive	inactive		inactive						46.5 µM (active)	29.2 µM (active)	
COC(=O)c1ccccc1C(=O)O	inactive	inactive	inactive	inactive		inactive	inactive	inactive	inactive	inactive								
CSC(=O)c1cccc2nnsc12	inactive	inactive	inactive			inactive	inactive	inactive	inactive	inactive								
CC(C)CCCCCCc1ccc(O)cc1	inactive	inactive		inactive	8.96 µM (active) and 11.1 µM (active) and 9.16 µM (active)	inactive	inactive	inactive			11.1 µM (active)	17.4 µM (active) and 17.1 µM (active)	20.1 µM (active) and 20.3 µM (active)	9.68 µM (active)	15800 nM (active)	15.7 µM (active)	9.54 µM (active)	inactive
c1ccc2[nH]c(-c3cscn3)nc2c1	inactive	inactive		inactive	149 µM (active)	inactive	inactive		inactive	inactive								
COC(=O)c1ccc(I)cc1S(=O)(=O)NC(=O)Nc1nc(C)nc(OC)n1	inactive	inactive	inactive			inactive	inactive	inactive	inactive	inactive								
O=C(c1ccccc1)C1CCCCC1	inactive	inactive	inactive	inactive		inactive	inactive	inactive	inactive	inactive								
O=C(O)C1(C(=O)Nc2ccc(Cl)cc2Cl)CC1	inactive	inactive		inactive	30.4 µM (active)		inactive	inactive	inactive	inactive								
COC(=O)CSc1cc(N=c2sc(=O)n3n2CCCC3)c(F)cc1Cl	inactive	inactive	inactive		27.2 µM (active)		inactive	inactive	inactive	inactive								
COc1nc(C)nc(NC(=O)NS(=O)(=O)c2ccccc2OCCCl)n1	inactive	inactive	inactive	inactive	6.85 µM (active)	inactive	inactive	inactive	inactive	inactive								
COc1c(Cl)ccc(Cl)c1C(=O)O	inactive	inactive	inactive			inactive	inactive		inactive	inactive								
CCOC(=O)[C@H](C)Oc1ccc(Oc2nc3ccc(Cl)cc3o2)cc1	inactive	inactive	inactive	inactive	50 µM (active)		inactive	inactive	inactive	inactive								
c1ccc(Nc2ccccc2)cc1	inactive	inactive		inactive	123 µM (active) and 30.4 µM (active)		inactive	inactive	inactive	inactive		50 µM (active)						
CCCCOCCOCCOCc1cc2c(cc1CCC)OCO2	inactive	inactive	inactive	inactive	7.81 µM (active)		inactive		inactive	inactive								
CC(C)(c1ccc(O)cc1)c1ccc(O)cc1	inactive	inactive		inactive		inactive	inactive	inactive	inactive	inactive	56.9 µM (active)		86.2 µM (active) and 100 µM (active) and 133 µM (active)		44.2 µM (active) and 37.8 µM (active)	62.2 µM (active)		
CCCN(CCC)c1c([N+](=O)[O-])cc(C(F)(F)F)c(N)c1[N+](=O)[O-]	inactive	inactive	inactive		5.51 µM (active)			inactive			50 µM (active)	4.57 µM (active)		31.8 µM (active)			36.5 µM (active)	
C#C[C@]1(O)CC[C@H]2[C@@H]3CCC4=CC(=O)CC[C@@H]4[C@H]3CC[C@@]21CC	inactive	inactive	inactive	inactive	52.1 µM (active)	inactive	inactive	inactive	inactive	inactive								
CCCCOC(=O)C(C)Oc1ccc(Oc2ccc(C(F)(F)F)cn2)cc1 (stereo not drawn)	inactive	inactive	inactive	inactive		inactive	inactive	inactive	inactive	inactive								
N#CSCSc1nc2ccccc2s1	inactive		inactive	inactive	2.89 µM (active)	inactive	inactive				3.07 µM (active)	14.5 µM (active)		2.04 µM (active) and 6.26 µM (active)	15.4 µM (active) and 358 nM (active)	16.7 µM (active)	3.33 µM (active) and 5.66 µM (active)	
